Luc counter: Kinase-Glo luciferase inhibition (counter-screen). Kinase-Glo luciferase, ATP luminescence, 8 min. Potency, µM (highest dose often 38.3 µM), for the others: at the highest dose activity change, negative = inhibition, hits mostly inhibitors. hit rate 0.28% among 200,000. AID 1379; note: % is set by controls: 0 for no effect and ±100 for the full control effect; nearly all actives have a fitted effect of over 60% in size
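Luminescence was the read-out, taken after 8-minute incubation at ambient temperature. Luciferase turned over luciferin with 10 uM ATP in imidazole pH 7.2 buffer containing KCl, MgCl2, Tween 20 and BSA.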
SMN2 splice up: increases expression of the SMN2 splice variant; HEK293 SMN2-luciferase splicing reporter, luminescence, 30-36 h; Potency, µM (top dose mostly 46.1 µM), for inactives: at the top dose activity change, positive = activation, usual class: activators; hit rate 2.8% among 210,000; AID 1458; note: % of control where 0% means no effect; nearly all actives have a fitted effect of over 55% in size
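qHTS luciferase splicing reporter: luminescence rises when SMN2 exon 7 is included in transfected HEK293 cells. Compound exposure lasted 30-36 h at 37C, with 4.5 mM final sodium butyrate as control, followed by a ONE-Glo read.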
NPC1 prom act: activators of NPC1 promoter; AID 485313; hit rate 2.4% among 320,000; Huh7 NPC1 promoter luciferase reporter, 24 h; Potency, µM (top dose mostly 9.22 µM), for the others: at the top dose activation, usual class: activators; note: % of control where 0% means no effect; nearly all actives have a fitted effect of over 60% in size
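Quantitative HTS used a cell-based reporter: Huh7 cells stably bearing the NPC1 promoter upstream of luciferase were treated with compounds for 24 h, and promoter activation was read as luminescence.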
ELG1 genotoxic: induces genotoxicity in HEK293T cells with luciferase-tagged ELG1 | Potency, µM (doses to about 46 µM), for the others: top-dose activity change, positive = activation, usual class: activators | HEK293T ELG1-luciferase reporter, luminescence, 16 h | hit rate 1.3% among 330,000; note: % of control where 0% means no effect; nearly all actives have a fitted effect of over 60% in size
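Quantitative HTS format in 1536-well plates. HEK293T ELG1-luciferase reporter cells receive test compound and are incubated 16 hr at 37 °C, 5% CO2; ONE-Glo added, 30 min room temperature, then luminescence read.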
Rab9 prom act: activators of Rab9 promoter. Huh7 Rab9 promoter-luciferase reporter, luminescence, 24 h. Potency, µM (highest dose often 9.22 µM), for the others: at the highest dose activation, negative = inhibition, hits mostly activators. hit rate 2.8% among 320,000. AID 485297; note: % of control where 0% means no effect; nearly all actives have a fitted effect of over 60% in size
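Luminescence from Amplite-detected luciferase (10 minutes, ambient) reports Rab9 promoter activation. Before that, stable Rab9-luciferase Huh7 cells (1500/well, reduced-serum OP-MEM I plus 10% FBS) were exposed to compound for 24 hours at 37C.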
FLuc counter: inhibits or activates purified firefly luciferase, miR-21 counter-screen; hit rate 6.9% among 360,000; Potency, µM (titrated, usually from 57.5 µM), inactives show top-dose activity change, negative = inhibition, usual class: inhibitors; purified FLuc, Km substrates, luminescence inhibition; P08659;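 note: plate controls were vehicle for no effect and reference inhibitor for full effect; nearly all actives have a fitted effect of over 55% in size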
Target sequence (P08659 whole entry, looked up): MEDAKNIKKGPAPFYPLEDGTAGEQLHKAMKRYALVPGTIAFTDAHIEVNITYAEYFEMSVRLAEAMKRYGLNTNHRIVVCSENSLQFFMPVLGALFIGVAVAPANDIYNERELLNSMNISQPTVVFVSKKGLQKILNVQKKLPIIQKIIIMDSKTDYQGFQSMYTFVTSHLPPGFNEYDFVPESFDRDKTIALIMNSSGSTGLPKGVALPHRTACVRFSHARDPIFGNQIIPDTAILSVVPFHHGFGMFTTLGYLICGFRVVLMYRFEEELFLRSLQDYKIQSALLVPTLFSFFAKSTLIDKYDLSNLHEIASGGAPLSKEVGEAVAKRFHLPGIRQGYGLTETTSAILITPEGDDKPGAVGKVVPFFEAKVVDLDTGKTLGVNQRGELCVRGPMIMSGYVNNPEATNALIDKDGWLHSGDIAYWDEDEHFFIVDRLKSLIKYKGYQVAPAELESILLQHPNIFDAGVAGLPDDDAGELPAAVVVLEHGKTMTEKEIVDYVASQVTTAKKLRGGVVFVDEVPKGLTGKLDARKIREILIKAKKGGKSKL
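Purified P. pyralis luciferase (10nM final) with 10uM D-luciferin and 10uM ATP (Km levels) in 50mM Tris acetate pH 7.5, 10mM Mg acetate, 0.01% Tween-20, 0.05% BSA; qHTS 6-point titration, ~60 µM downward; luminescence read.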
* = called active by the depositor; ? = inconclusive; . = no result shown; [ ] = another dose, or the depositor's remark. Only some compounds are listed: those with a hit (about 7.5% of all), similar ones and a draw of the others. Calls come from the whole dose curve; as a rule, active = well fitted curve in the direction sought with a large enough effect; inconclusive = small, poorly fitted or top-dose-only effect, or another doubt; inactive = no such curve, though single readings can be large; an effect the other way counts as inactive or inconclusive. Potency is the fitted concentration of half-maximal effect.

SMILES	Luc counter	SMN2 splice up	NPC1 prom act	ELG1 genotoxic	Rab9 prom act	FLuc counter
CCCCc1ccc(-n2nc3cc(Cl)c(NC(=O)c4ccc(OC)cc4)cc3n2)cc1	.	-1%	.	.	.	-3%
Cc1nn(C(=O)c2ccc3c(c2)OCO3)c(N)c1-c1ccccc1	-14%	10%	-1%	?	8%	0.48µM*
C=C(C)C(=O)N1CC2(CC(c3cccc(NC(=O)/C=C\C=C/C)c3)=NO2)C[C@H]1C(N)=O (stereo not given in full)	.	.	12%	1%	14%	17µM*
CCSc1nnc(Nc2ccc(C)cc2)s1	1%	?	3.5µM*	?	2.8µM*	9.5µM*
COc1ccc2oc(=O)c(-c3nc(-c4cc(OC)c(OC)c(OC)c4)no3)cc2c1	.	.	.	.	.	1%
COc1cccc(N2CCN(S(=O)(=O)c3ccc(-c4ccno4)cc3OC)CC2)c1	.	.	.	.	.	-2%
O=c1[nH]c(/C=C/c2ccccc2[N+](=O)[O-])nc2ccccc12	-1%	15%	?	8%	?	4%
CNc1nnc(-c2ccc(OC)cc2)s1	-15%	13µM*	2.8µM*	16µM*	3.2µM*	12µM*
Cc1ccc(-n2nnnc2SCC(=O)NC(=O)Nc2ccc3c(c2)OCCO3)cc1	2%	19%	28%	15%	?	21µM*
CC(=O)c1c(C)[nH]c(C(=O)CSc2ccc(F)cc2)c1C	.	.	?	6%	17%	13µM*
Cc1ccc(N2NC(C)(c3cccs3)NC2=S)cc1 (stereo not given)	4%	22%	4.5µM*	?	3.5µM*	9.5µM*
CC(/C=N/NC(=O)C(O)c1ccccc1)=C\c1ccccc1 (stereo not given)	-1%	22%	?	7%	?	13µM*
CN(C)c1ccc(N=Cc2nc(-c3ccccc3)oc2O)cc1	-3%	-3%	?	10%	29%	?
O=S(=O)(Cc1ccccc1)N1CCNCC1	.	.	-6%	0%	2%	1%
Cc1ccc2c(Cl)c(C)c(N3CCCC3)nc2n1	0%	-10%	-2%	1%	2%	17µM*
O=C(Nc1ccc(NC(=O)c2cccs2)cc1)c1cccc(Br)c1	.	-2%	.	.	.	-1%
O=C(/C=C/c1ccco1)c1cccnc1	.	.	2%	-2%	1%	-7%
O=C(Cc1ccc(F)cc1)OCC(=O)c1cc2ccccc2o1	1%	7%	9%	1%	2%	21µM*
Cc1ccc(NC(=O)Cn2nc(-c3ccccc3)nc(Cc3ccccc3)c2=O)cc1	.	.	.	.	.	2%
COc1ccccc1-n1cc(-c2ccccc2)[nH]c1=S	.	.	-4%	0%	2%	0%
Cc1cc(C)cc(NC(=O)Cn2c(C(F)(F)F)nc3ccccc32)c1	.	-15%	.	.	.	-1%
CC(C(=O)NC1CCCC1)N(C(=O)c1ccc(-c2ccccc2)[nH]1)c1ccccc1F (stereo not given)	-5%	.	-2%	-9%	0%	5%
CN(C)CCOC(=O)c1ccc(N)cc1	-3%[7.66 µM]	-10%[9.22 µM]	.	.	.	.
Clc1ccc(-c2nnc(SCc3nc4ccccc4[nH]3)o2)c(Cl)c1	-4%	-26%	-3%	-2%	1%	0%
COc1ccc(/C(C)=N/Nc2ccc(C(=O)O)cc2)c(OC)c1	-2%	16µM*	?	?	1.8µM*	7.6µM*
COc1ccc(NC(=O)c2cccs2)cc1O	?	?	?	?	?	15µM*
COc1ccccc1NC(=O)N1CCCC1C(=O)NCc1ccccc1Cl (stereo not given)	.	.	-2%	-3%	3%	1%
Cc1cc(-c2nc3cccnc3s2)ccc1NS(=O)(=O)c1cccs1	.	.	?	?	1.6µM*	13µM*
O=C(O)c1cccc(-n2c(O)c(C=C3N=c4ccccc4=N3)sc2=S)c1	.	.	-7%	-9%	-4%	13µM*

Screening results from PubChem.
